For 6 compounds, composite z-score and z-score results are on record in PubChem BioAssay.

Test [1] concerns Plasmodium falciparum Sir2 (PF13_0152, Sir2A). The test is described as follows: Plasmodium falciparum Sir2A binding compounds – biochemical, small-molecule microarray, 635 nm fluorescence, primary screen (AID 1098).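 Note: score merges spot fluorescence intensity with its signal-to-noise ratio.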 The following applies: fluorescence 635 nm, higher = more signal.
A short description of test [2]: probe aDKK1 binding to arrayed compounds – biochemical, biotinylated probe, 635/667 nm fluorescence, primary screen (AID 1099).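 Note: score merges 667nm spot fluorescence with signal to noise across triplicate slides.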 The following applies: small-molecule microarray, higher = more signal.
Test [3] is described as follows: probe aCHRDL2 binding to arrayed compounds – biochemical, biotinylated probe, 635/667 nm fluorescence, primary screen (AID 1100). The following applies: small-molecule microarray, higher = more signal.
A short description of test [4]: change in splice reporter luminescence, either direction, cell-based, HEK293, spliceosome inhibition project, primary screen (AID 1101).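 Note: HEK293 cells carrying a splicing-competent luciferase reporter gene; test concentration not given here.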 The following applies: HEK293 splicing luciferase reporter, 24 h, higher = more signal, called active from +8 up or from −8 down.
Test [5] deals with Fibroblast growth factor 10 (Homo sapiens) (UniProt O15520). The test is described as follows: compounds binding fibroblast growth factor 10 – biochemical, small-molecule microarray, 635 nm fluorescence, primary screen (AID 1102). The following applies: FGF10 binding, fluorescence 635 nm, higher = more signal.
The subject of test [6] is glycogen synthase kinase-3 (GSK3A per assay name; protocol says GSK3B). Put plainly: compounds binding glycogen synthase kinase-3 – biochemical, small-molecule microarray, 635 nm fluorescence, GSK3A, primary screen (AID 1103). Note: the record names both GSK3A and GSK3B. Conditions: fluorescence 635 nm, higher = more signal.
Test [7] concerns the target Epidermal growth factor receptor (Homo sapiens) (UniProt P00533). Put plainly: compounds binding epidermal growth factor receptor – biochemical, small-molecule microarray, 635 nm fluorescence, primary screen (AID 1104).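 Note: score merges 667 nm emission intensity with spot signal to noise over triplicate slides.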 Conditions: EGFR binding, higher = more signal.
The target in test [8] is Follistatin-related protein 3 (Homo sapiens) (UniProt O95633). The test is described as follows: compounds binding follistatin-related protein 3 – biochemical, small-molecule microarray, 635 nm fluorescence, primary screen (AID 1105).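 Note: score merges emission near 667 nm and signal to noise per printed spot across three slides.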 Conditions: FSTL3 binding, higher = more signal.
Test [9] concerns the target Dickkopf-related protein 1 (Homo sapiens) (UniProt O94907). Put plainly: small molecules binding DKK1 protein – biochemical, small-molecule microarray, 635 nm fluorescence scan, primary screen (AID 1106).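 Note: score merges emission near 667 nm with signal to noise over three replicate slides.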 The following applies: higher = more signal.
Test [10] relates to Inhibin beta A chain (activin A). Put plainly: small molecules binding activin A – biochemical, small-molecule microarray, 635 nm fluorescence scan, primary screen (AID 1107).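 Note: mouse activin A protein probed at 4.33 µg/mL on printed slides; score merges bound-protein fluorescence near 667 nm with spot signal-to-noise.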 Conditions: INHBA, higher = more signal.
Test [11] concerns Human papillomavirus type 1a protein E7 (residues 44-93). Put plainly: small molecules binding HPV E7 44-93 – biochemical, small-molecule microarray, residues 44-93, 635 nm fluorescence, primary screen (AID 1108).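 Note: E7 fragment applied at 1 µg/mL in TBST for 1 h at 4 C; score combines spot fluorescence with its signal to noise ratio.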 The following applies: fluorescence 635 nm, higher = more signal.
Test [12] is described as follows: hepatitis C replication reporter changes, two-sided – Huh7 cells, luciferase reporter, HCV replication inhibitor project, primary screen (AID 1109).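 Note: huh7 hepatoma cells harbouring a luciferase neomycin HCV replicon reporter; luciferase luminescence as measure of HCV replicon replication; test concentration not given here.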 Conditions: Huh7 HCV replicon luciferase reporter, 48 h; higher = more signal.
In test [13] the target is Left-right determination factor 2 (Homo sapiens) (UniProt O00292). Put plainly: small molecules binding LEFTY2 protein – biochemical, small-molecule microarray, 635 nm fluorescence scan, primary screen (AID 1110). The following applies: higher = more signal.
The target in test [14] is Calmodulin-1 (Homo sapiens) (UniProt P0DP23). Put plainly: small molecules binding calmodulin-1 with EGTA – biochemical, small-molecule microarray, Cy5-labelled CALM1, profiling panel (AID 1111).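 Note: labelled calmodulin applied in Tris saline Tween buffer holding calcium plus EGTA and DTT.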 The following applies: Cy5-CALM1 binding fluorescence, higher = more signal.
For test [15] the target is unchanged. The test is described as follows: small molecules binding Ca-loaded calmodulin-1 – biochemical, small-molecule microarray, Cy5-labelled CALM1, plus calcium, artefact control for SMM control-protein annotation, profiling panel (AID 1112).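 Note: score merges spot fluorescence with signal to noise from triplicate slides.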 Conditions: Cy5-CALM1 binding fluorescence, higher = more signal.
Test [16] in a line: probe aWnt5a binding to arrayed compounds – biochemical, biotinylated probe, 635/667 nm fluorescence, primary screen (AID 1113).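 Note: score merges 667 nm fluorescence intensity with signal-to-noise per printed feature.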 Conditions: small-molecule microarray, higher = more signal.
Test [17] can be described thus: probe aShh binding to arrayed compounds – biochemical, biotinylated probe, 635/667 nm fluorescence, primary screen (AID 1114).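 Note: probe is biotin-labelled aShh protein from a stem cell growth factor screen; measures binding of labelled protein to compounds printed on the slide; score merges feature fluorescence at 667 nm with signal-to-noise.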 Conditions: small-molecule microarray, higher = more signal.
Test [18] can be described thus: probe aNog binding to arrayed compounds – biochemical, biotinylated probe, 635/667 nm fluorescence, primary screen (AID 1115).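 Note: probe is biotinylated aNog protein used at 0.15 µg/mL for 1 h at 4 C; z-score combines 667 nm fluorescence of each spot with its signal to noise.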 Conditions: small-molecule microarray, higher = more signal.
For test [19], the target named is Torsin-1A-interacting protein 1 (Homo sapiens) (UniProt Q5JTV8). The test is described as follows: compound microarray binding of lysate hLAP1 – cell lysate, small-molecule microarray, COS7 lysate, 635/667 nm fluorescence, primary screen (AID 1116). The following applies: 635 nm fluorescence, higher = more signal.
In test [20] the target is Alpha-bungarotoxin (Bungarus multicinctus) (UniProt P60615). The test is described as follows: compounds binding labelled alpha-BTX control protein – biochemical, small-molecule microarray, Alexa647 label, 635/667 nm fluorescence, artefact control for SMM control protein annotation, profiling panel (AID 1117). The following applies: alpha-BTX-A647 binding fluorescence, higher = more signal.

Calls of active or inactive are those of the source.

Left-right determination factor 2 (Homo sapiens), sequence (O00292 whole entry, looked up): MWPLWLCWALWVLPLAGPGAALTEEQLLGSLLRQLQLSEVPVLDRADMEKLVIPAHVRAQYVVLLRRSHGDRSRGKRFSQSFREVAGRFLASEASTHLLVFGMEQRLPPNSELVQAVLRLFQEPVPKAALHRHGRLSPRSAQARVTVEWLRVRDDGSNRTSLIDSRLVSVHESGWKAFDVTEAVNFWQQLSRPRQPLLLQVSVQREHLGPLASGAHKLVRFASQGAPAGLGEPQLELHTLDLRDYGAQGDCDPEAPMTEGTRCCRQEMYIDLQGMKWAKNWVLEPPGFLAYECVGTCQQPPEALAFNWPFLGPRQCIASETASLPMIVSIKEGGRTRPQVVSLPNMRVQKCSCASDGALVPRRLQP
Alpha-bungarotoxin (Bungarus multicinctus), sequence (P60615 whole entry, looked up): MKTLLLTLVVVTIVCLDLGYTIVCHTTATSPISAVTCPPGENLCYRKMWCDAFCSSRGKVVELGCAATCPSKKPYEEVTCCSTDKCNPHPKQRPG
Follistatin-related protein 3 (Homo sapiens), sequence (O95633 whole entry, looked up): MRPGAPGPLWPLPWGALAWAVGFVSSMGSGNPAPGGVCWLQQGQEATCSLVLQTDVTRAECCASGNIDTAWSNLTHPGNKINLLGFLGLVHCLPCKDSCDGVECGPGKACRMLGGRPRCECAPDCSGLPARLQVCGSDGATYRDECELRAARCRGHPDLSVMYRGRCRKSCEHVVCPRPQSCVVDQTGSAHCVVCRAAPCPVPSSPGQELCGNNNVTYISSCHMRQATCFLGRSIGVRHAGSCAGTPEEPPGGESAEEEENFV
Epidermal growth factor receptor (Homo sapiens), sequence (P00533 whole entry, looked up): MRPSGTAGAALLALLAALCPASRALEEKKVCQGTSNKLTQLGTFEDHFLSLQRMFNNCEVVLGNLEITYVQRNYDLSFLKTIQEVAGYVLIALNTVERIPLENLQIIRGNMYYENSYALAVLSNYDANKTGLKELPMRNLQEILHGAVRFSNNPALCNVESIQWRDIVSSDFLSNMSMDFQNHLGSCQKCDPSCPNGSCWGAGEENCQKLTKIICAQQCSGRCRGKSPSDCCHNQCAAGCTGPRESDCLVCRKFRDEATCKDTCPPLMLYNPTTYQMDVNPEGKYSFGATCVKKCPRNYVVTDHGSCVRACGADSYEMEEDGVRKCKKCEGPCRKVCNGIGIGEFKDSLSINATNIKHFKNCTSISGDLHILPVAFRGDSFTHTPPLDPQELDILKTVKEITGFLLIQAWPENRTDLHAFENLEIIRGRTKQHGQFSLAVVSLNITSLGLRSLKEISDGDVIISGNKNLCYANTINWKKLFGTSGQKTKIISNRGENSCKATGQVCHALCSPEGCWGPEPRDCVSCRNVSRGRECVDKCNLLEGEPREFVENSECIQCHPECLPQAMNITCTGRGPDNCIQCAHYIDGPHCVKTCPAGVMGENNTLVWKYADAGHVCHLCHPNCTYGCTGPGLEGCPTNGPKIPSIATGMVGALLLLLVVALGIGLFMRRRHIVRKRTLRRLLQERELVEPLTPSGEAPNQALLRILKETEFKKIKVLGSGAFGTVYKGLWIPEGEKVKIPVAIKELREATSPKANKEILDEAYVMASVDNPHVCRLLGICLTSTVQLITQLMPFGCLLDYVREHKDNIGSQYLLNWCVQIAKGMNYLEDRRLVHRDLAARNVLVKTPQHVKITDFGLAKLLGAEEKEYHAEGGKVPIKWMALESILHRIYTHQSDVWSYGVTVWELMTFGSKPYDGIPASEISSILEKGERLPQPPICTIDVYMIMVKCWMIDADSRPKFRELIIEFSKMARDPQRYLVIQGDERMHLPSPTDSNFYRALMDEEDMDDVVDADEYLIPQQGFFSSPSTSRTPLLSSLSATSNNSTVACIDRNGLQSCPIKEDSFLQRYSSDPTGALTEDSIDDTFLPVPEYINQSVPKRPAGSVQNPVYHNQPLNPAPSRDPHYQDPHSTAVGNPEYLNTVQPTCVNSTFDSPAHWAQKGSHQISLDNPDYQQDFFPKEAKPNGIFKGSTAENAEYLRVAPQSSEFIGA
Torsin-1A-interacting protein 1 (Homo sapiens), sequence (Q5JTV8 whole entry, looked up): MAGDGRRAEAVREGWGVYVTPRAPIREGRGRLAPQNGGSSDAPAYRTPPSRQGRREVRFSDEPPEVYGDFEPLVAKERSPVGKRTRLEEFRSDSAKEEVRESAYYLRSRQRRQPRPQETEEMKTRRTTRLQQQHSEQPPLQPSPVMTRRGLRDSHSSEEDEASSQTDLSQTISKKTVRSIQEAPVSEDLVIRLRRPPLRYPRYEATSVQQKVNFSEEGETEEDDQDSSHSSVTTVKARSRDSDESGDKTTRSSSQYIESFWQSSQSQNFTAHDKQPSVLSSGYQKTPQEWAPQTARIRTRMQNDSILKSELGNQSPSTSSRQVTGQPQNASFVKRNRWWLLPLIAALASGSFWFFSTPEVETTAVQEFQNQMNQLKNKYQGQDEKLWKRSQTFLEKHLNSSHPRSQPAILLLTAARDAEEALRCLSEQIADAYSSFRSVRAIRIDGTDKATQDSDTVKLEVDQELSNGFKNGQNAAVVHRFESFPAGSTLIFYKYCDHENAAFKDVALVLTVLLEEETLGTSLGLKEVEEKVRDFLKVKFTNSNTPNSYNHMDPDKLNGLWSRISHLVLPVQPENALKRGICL
Fibroblast growth factor 10 (Homo sapiens), sequence (O15520 whole entry, looked up): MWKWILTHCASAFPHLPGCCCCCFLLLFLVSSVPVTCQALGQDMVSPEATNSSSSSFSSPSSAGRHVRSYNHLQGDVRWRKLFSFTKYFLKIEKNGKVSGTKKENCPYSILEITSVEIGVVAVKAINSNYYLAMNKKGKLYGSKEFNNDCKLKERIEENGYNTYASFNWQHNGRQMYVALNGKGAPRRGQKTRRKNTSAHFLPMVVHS
Dickkopf-related protein 1 (Homo sapiens), sequence (O94907 whole entry, looked up): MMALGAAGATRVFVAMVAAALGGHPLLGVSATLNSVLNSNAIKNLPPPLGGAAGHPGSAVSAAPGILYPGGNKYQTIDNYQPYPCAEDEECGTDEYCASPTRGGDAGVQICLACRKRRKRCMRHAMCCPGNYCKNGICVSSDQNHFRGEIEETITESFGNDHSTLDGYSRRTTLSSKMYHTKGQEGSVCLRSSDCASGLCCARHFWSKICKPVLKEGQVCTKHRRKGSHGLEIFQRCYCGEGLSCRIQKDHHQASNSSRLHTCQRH

On to `O=C1O[C@H](c2ccccc2)[C@H](c2ccccc2)N2[C@H]1[C@@H](C(=O)N1CCCCCCC1)[C@]1(C(=O)Nc3ccc(C#CC4(O)CCCCCC4)cc31)[C@H]2c1ccc(O)cc1`, for which the composite z-score in test [1] worked out at 1.5; in test [2], 2.93; in test [3], 1.59; in test [5], 1.19; in [6], 1.34; in [7], 1.72. In addition, the composite z-score in test [8] came to 1.58; in test [9] it was 1.75; in [10], 1.79; in test [11], 1.4; in test [13], 1.33; in test [14], 2.42. The composite z-score worked out at 1.19 in test [15]; 1.2 in [16]; 2.97 in test [17]; 3.1 in [18]; 4.57 in test [19]; 2.28 in test [20]. Further, the z-score in [4] is 0.69 (inactive); in [12] it was -1.36.
For `COc1cc(NN2C(C(O)C3CCCCC3)C=CC3C(=O)N(C)C(=O)C32)cc(OC)c1OC` (stereo not given), the composite z-score in [1] came to 1.04; in [2], 1.05; in [3], 1.1; in [5], 0.144; in [6] it was 1.17; in test [7] it was 0.203. In addition, the composite z-score in test [8] was 1.06; in test [9] it was -1.47; in test [10], 0.823; in test [11], 1.44; in test [13], 0.0347; in test [14], 2.01. The composite z-score in [15] came to 0.964; in [16] it was 0.265; in test [17], 0.417; in test [18] it was 1.32; in test [19] it was 1.32; in test [20], 1.72. For the same compound, the z-score in test [4] is 1.1 (inactive); in test [12], -0.611.
As to `COC(=O)[C@@]1(Cc2ccc(OC)cc2)[C@H]2c3cc(C(=O)N4CCCC4)n(Cc4cc(C)n(C)n4)c3C[C@H]2CN1C(=O)c1ccccc1`, the composite z-score in [1] is 1.74; in [2] it was 1.26; in test [3], 1.17; in test [5], 1.32; in test [6], 0.666; in test [7] it was -0.158. The composite z-score in [8] is 0.0098; in [9], -0.712; in test [10], 0.104; in test [11] it was 0.712; in [13] it was 0.78; in [14], 1.46. Besides, the composite z-score worked out at 0.81 in test [15]; 0.23 in test [16]; 0.4 in [17]; 0.352 in test [18]; 1.21 in test [19]; 0.769 in test [20]. The results for the z-score in test [4] and in [12] were 0.317 (inactive) and -1.38, respectively.
As to `O=c1cccc(-c2ccco2)o1`, the composite z-score in [1] was 1.28; in test [2], -0.148; in [3] it was -0.617; in test [5], 0.955; in [6], 0.829; in test [7] it was 0.693. Further, the composite z-score is 1.02 in test [8]; 1.16 in test [9]; 1.24 in [10]; 0.582 in test [11]; 0.758 in test [13]; -0.221 in test [14]. For the same compound, the composite z-score is -1.23 in test [15]; -0.0179 in test [16]; 0.0952 in test [17]; -0.0563 in test [18]; 0.18 in test [19]; 0.738 in test [20]. Moreover, the z-score in test [4] was 0.935 (inactive); in test [12], -0.574.
Consider `CCOC(=O)C1=C[C@@H](C(C)(C)C)N(S(=O)(=O)c2ccc(C)cc2)[C@H]1c1ccc(C)cc1`, for which the composite z-score was 0.772 in test [1]; 0.46 in [2]; 0.517 in [3]; 1.3 in test [5]; 0.995 in test [6]; 0.78 in test [7]. Also, the composite z-score in [8] was determined as 1.26; in test [9], 0.541; in test [10] it was 0.516; in test [11], 0.974; in test [13] it was 0.424; in test [14], 1.81. Besides, the composite z-score is -0.0354 in test [15]; 0.0479 in [16]; -0.0709 in test [17]; 1.27 in test [18]; 0.229 in test [19]; 1.11 in test [20]. The figures for the z-score in test [4] and in [12] were -0.598 (inactive) and -1.04, respectively.
`COc1ccc([Si](C)(C)[C@@H]2[C@@H](CC(=O)N3Cc4ccccc4C[C@H]3CO)O[C@]3(C(=O)N(Cc4ccc(N5CCC5=O)cc4)c4ccccc43)[C@H]2C)cc1`: the composite z-score in [1] was 1.16; in test [2], -0.259; in [3], -0.1; in test [5], 0.46; in [6], 0.852; in test [7] it was 0.744. Further, the composite z-score amounted to 1.06 in [8]; 0.644 in test [9]; 0.331 in test [10]; 1.02 in test [11]; 0.759 in test [13]; 1.04 in test [14]. For the same compound, the composite z-score in test [15] is -0.0245; in test [16], -0.124; in [17], -0.16; in test [18], -0.388; in test [19], 1.24; in test [20], 0.963. Moreover, the z-score in test [4] was -1.12 (inactive); in test [12], -3.58.
